Common to all, as to assay: DAPPL (digital affinity profiling via proximity ligation, sequencing); 10 mM Tris-HCl pH 7.5, 50 mM NaCl, 1 mM DTT, 4% glycerol, room temperature, 30 min; GST-TFs on glutathione beads, 16-mer random dsDNA library, 0.1% formaldehyde crosslink after washing; high values mean tight binding
Common to all, as to conditions: protein: recombinant; tags: N-terminal GST; dsDNA, one strand shown

The target in assay [1] is T1, ERF (Homo sapiens, UniProt P50548 1-548).
T1 sequence: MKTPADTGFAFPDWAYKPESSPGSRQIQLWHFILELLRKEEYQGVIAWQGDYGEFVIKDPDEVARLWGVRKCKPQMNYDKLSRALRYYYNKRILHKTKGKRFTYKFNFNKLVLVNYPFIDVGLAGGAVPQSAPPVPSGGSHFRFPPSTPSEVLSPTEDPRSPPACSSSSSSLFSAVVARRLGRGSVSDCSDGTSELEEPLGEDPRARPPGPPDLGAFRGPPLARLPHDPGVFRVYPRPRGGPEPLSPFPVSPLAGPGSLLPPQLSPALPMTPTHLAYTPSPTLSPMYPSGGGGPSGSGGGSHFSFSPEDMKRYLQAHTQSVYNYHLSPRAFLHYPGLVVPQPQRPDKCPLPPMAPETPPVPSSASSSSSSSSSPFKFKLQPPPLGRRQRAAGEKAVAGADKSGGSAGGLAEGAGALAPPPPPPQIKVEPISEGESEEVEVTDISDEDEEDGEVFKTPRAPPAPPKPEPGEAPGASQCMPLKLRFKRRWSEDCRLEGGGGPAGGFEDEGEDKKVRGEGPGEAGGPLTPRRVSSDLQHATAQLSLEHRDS
The method, boiled down: (§1)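 Human transcription factors carrying a GST fusion were produced in yeast, bound to glutathione beads, tagged with DNA barcodes and pooled together with a tag-only sample. Each pool was held with 200 nmole of a random double-stranded 16-mer DNA library in Tris/NaCl/DTT/glycerol buffer for 30 min at room temperature, then washed, crosslinked in 0.1% formaldehyde, proximity-ligated with BsaI/T4 ligase (1 h, 37 °C), PCR-amplified and sequenced on an Illumina NextSeq500. Binding signal is the read frequency of each hexamer for a given factor divided by its frequency in the tag-only sample.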

In assay [2] the target is T2, ETV3L (Homo sapiens, UniProt Q6ZN32 1-361).
T2 sequence: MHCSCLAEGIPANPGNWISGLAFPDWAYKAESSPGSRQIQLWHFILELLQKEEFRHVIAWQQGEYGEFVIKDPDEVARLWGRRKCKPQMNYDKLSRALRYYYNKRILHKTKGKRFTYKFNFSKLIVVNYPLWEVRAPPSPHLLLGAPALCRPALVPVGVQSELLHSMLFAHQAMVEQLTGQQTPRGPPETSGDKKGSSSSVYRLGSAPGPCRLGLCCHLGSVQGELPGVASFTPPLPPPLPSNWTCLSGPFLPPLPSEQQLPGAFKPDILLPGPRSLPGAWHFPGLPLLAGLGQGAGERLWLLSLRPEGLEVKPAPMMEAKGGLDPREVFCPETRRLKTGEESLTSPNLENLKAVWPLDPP
The method, boiled down: as §1

Assay [3] deals with T3, ETS2 (Homo sapiens, UniProt P15036 1-469).
T3 sequence: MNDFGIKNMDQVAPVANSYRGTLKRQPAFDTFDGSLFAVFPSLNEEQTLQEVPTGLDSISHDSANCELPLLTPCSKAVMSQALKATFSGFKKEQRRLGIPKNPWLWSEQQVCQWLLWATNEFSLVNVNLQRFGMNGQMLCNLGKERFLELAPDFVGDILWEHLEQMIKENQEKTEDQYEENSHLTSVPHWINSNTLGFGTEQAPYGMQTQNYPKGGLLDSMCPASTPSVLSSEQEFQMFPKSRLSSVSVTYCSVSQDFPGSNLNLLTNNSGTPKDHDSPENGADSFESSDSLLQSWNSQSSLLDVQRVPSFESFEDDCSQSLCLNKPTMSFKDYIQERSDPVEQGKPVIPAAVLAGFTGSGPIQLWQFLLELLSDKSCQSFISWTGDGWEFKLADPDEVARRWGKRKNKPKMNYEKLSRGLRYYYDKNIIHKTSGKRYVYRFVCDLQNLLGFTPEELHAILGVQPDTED
The method, boiled down:
as §1

The target of assay [4] is T4, SPDEF (Homo sapiens, UniProt O95238 1-335).
T4 sequence: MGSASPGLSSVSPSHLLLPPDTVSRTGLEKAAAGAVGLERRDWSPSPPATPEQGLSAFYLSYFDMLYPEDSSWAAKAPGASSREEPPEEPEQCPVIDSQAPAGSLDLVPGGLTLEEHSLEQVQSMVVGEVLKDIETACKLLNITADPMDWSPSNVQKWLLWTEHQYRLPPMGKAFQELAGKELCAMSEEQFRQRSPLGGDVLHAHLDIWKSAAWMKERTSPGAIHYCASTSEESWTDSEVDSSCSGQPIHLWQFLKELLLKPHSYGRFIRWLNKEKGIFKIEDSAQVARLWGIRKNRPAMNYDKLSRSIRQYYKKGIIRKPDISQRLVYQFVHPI
The method, boiled down:
as §1

Assay [5] concerns the target T5, ETV7 (Homo sapiens, UniProt Q9Y603 1-341).
T5 sequence: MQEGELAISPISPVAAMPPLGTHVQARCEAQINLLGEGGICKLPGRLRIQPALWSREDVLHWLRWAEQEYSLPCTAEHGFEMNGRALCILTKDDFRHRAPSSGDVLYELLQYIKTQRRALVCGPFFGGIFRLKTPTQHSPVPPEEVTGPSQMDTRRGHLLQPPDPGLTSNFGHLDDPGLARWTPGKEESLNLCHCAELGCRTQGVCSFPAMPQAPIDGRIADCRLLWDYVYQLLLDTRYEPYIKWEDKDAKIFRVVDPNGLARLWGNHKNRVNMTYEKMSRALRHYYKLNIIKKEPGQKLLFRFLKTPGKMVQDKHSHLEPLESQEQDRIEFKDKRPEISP
The essentials:
as §1

Assay [6] deals with T6, ELF5 (Homo sapiens, UniProt Q9UKW6-2 1-255).
T6 sequence: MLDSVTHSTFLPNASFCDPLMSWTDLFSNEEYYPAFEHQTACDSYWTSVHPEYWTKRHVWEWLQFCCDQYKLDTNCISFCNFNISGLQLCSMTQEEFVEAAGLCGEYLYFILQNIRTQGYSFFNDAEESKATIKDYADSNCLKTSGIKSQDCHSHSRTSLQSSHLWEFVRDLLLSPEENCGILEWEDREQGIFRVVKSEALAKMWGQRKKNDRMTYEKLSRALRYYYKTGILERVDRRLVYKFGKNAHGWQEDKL
The method, boiled down: as §1

The target in assay [7] is T7, ETV3 (Homo sapiens, UniProt P41162-2 1-143).
T7 sequence: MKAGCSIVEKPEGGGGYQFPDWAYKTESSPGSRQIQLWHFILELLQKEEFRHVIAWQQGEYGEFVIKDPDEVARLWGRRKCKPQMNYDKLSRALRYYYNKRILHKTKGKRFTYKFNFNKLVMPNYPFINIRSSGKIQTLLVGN
The essentials: as §1

Assay [8] addresses ETV6 (Homo sapiens, UniProt P41212 1-452). The essentials: as §1

Chain of ETV6 (P41212 whole entry): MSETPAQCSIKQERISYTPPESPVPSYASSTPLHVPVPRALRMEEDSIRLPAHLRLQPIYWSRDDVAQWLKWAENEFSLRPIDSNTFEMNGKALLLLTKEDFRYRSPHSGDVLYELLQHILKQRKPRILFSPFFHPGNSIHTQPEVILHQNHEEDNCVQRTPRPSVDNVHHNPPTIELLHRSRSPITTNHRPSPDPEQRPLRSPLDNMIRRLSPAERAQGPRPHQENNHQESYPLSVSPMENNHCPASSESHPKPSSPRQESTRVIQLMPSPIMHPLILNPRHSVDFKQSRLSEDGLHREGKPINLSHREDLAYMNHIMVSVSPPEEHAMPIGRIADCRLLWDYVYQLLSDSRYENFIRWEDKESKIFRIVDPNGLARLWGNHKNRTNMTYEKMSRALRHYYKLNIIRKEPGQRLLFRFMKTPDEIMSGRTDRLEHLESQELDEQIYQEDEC

For the sequence CCTTTT, the binding signal was 1.65 fold enrichment (6-mer frequency, TF over GST control) in assay [1]; 1.69 fold enrichment (6-mer frequency, TF over GST control) in assay [2]; 1.46 fold enrichment (6-mer frequency, TF over GST control) in assay [3]; 1.55 fold enrichment (6-mer frequency, TF over GST control) in assay [4]; 1.53 fold enrichment (6-mer frequency, TF over GST control) in assay [5]; 1.61 fold enrichment (6-mer frequency, TF over GST control) in assay [6]. Also, the binding signal is 1.55 fold enrichment (6-mer frequency, TF over GST control) in assay [7] and 1.67 fold enrichment (6-mer frequency, TF over GST control) in assay [8].

As for ATTACC, the binding signal in assay [1] was 1.18 fold enrichment (6-mer frequency, TF over GST control); in assay [2] it was 1.2 fold enrichment (6-mer frequency, TF over GST control); in assay [3], 1.27 fold enrichment (6-mer frequency, TF over GST control); in assay [4], 1.18 fold enrichment (6-mer frequency, TF over GST control); in assay [5], 1.28 fold enrichment (6-mer frequency, TF over GST control); in assay [6], 1.32 fold enrichment (6-mer frequency, TF over GST control). Also, the binding signal in assay [7] was 1.31 fold enrichment (6-mer frequency, TF over GST control); in assay [8], 1.33 fold enrichment (6-mer frequency, TF over GST control).

Turning to TCTTGG, the binding signal in assay [1] is 1.4 fold enrichment (6-mer frequency, TF over GST control); in assay [2], 1.43 fold enrichment (6-mer frequency, TF over GST control); in assay [3] it was 1.27 fold enrichment (6-mer frequency, TF over GST control); in assay [4] it was 1.27 fold enrichment (6-mer frequency, TF over GST control); in assay [5] it was 1.38 fold enrichment (6-mer frequency, TF over GST control); in assay [6] it was 1.31 fold enrichment (6-mer frequency, TF over GST control). Moreover, the binding signal in assay [7] is 1.29 fold enrichment (6-mer frequency, TF over GST control); in assay [8], 1.19 fold enrichment (6-mer frequency, TF over GST control).

Regarding TAGCTC, the binding signal in assay [1] was 1.04 fold enrichment (6-mer frequency, TF over GST control); in assay [2] it was 1.14 fold enrichment (6-mer frequency, TF over GST control); in assay [3] it was 1.21 fold enrichment (6-mer frequency, TF over GST control); in assay [4], 1.24 fold enrichment (6-mer frequency, TF over GST control); in assay [5], 1.24 fold enrichment (6-mer frequency, TF over GST control); in assay [6], 1.1 fold enrichment (6-mer frequency, TF over GST control). For the same sequence, the binding signal in assay [7] is 1.17 fold enrichment (6-mer frequency, TF over GST control); in assay [8], 1.14 fold enrichment (6-mer frequency, TF over GST control).

On to TTGACT, for which the binding signal in assay [1] was 1.18 fold enrichment (6-mer frequency, TF over GST control); in assay [2], 1.09 fold enrichment (6-mer frequency, TF over GST control); in assay [3], 1.14 fold enrichment (6-mer frequency, TF over GST control); in assay [4] it was 1.15 fold enrichment (6-mer frequency, TF over GST control); in assay [5], 1.22 fold enrichment (6-mer frequency, TF over GST control); in assay [6], 1.08 fold enrichment (6-mer frequency, TF over GST control). The binding signal was 1.15 fold enrichment (6-mer frequency, TF over GST control) in assay [7] and 1.24 fold enrichment (6-mer frequency, TF over GST control) in assay [8].

As for ATTTGA, the binding signal in assay [1] was 1.14 fold enrichment (6-mer frequency, TF over GST control); in assay [2], 1.25 fold enrichment (6-mer frequency, TF over GST control); in assay [3] it was 1.2 fold enrichment (6-mer frequency, TF over GST control); in assay [4] it was 1.19 fold enrichment (6-mer frequency, TF over GST control); in assay [5], 1.28 fold enrichment (6-mer frequency, TF over GST control); in assay [6], 1.12 fold enrichment (6-mer frequency, TF over GST control). For the same sequence, the binding signal in assay [7] was 1.21 fold enrichment (6-mer frequency, TF over GST control); in assay [8] it was 1.16 fold enrichment (6-mer frequency, TF over GST control).

Consider TCCGCT, for which the binding signal in assay [1] is 2.12 fold enrichment (6-mer frequency, TF over GST control); in assay [2], 2.23 fold enrichment (6-mer frequency, TF over GST control); in assay [3] it was 2.32 fold enrichment (6-mer frequency, TF over GST control); in assay [4], 2.51 fold enrichment (6-mer frequency, TF over GST control); in assay [5], 2.07 fold enrichment (6-mer frequency, TF over GST control); in assay [6], 2.58 fold enrichment (6-mer frequency, TF over GST control). In addition, the binding signal in assay [7] was 2.44 fold enrichment (6-mer frequency, TF over GST control); in assay [8], 2.44 fold enrichment (6-mer frequency, TF over GST control).

In the case of AAAACT, the binding signal in assay [1] is 1.2 fold enrichment (6-mer frequency, TF over GST control); in assay [2], 1.19 fold enrichment (6-mer frequency, TF over GST control); in assay [3], 1.24 fold enrichment (6-mer frequency, TF over GST control); in assay [4] it was 1.09 fold enrichment (6-mer frequency, TF over GST control); in assay [5], 1.29 fold enrichment (6-mer frequency, TF over GST control); in assay [6] it was 1.27 fold enrichment (6-mer frequency, TF over GST control). The binding signal in assay [7] was 1.21 fold enrichment (6-mer frequency, TF over GST control); in assay [8], 1.19 fold enrichment (6-mer frequency, TF over GST control).

Values taken from article PMC7862700, “An all-to-all approach to the identification of sequence-specific readers for epigenetic DNA modifications on cytosine”.
